# Screening results as filed in PubChem.
# In the library only some 1.4% were active in any assay of this set; here they are far more common.
# p53 reactivation = re-activators of mutant p53 | H1299 p53-A138V BP100-luciferase reporter, luminescence, 24 h | Potency, µM (doses to about 92.2 µM), for inactives: top-dose activity change, positive = activation, usual class: activators | 320,000 compounds, 0.063% hits; also: potency is read from the fitted curve at half-maximal effect; % of control where 0% means no effect; nearly all actives have a fitted effect of over 45% in size
#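 H1299 (p53-null), stable ts p53-A138V + BP100-Luc; 1000 cells/well, Opti-MEM/10% FBS; cpd 4 pt, 1:5; 24 h, 37 deg C, 5% CO2; detection reagent 10 min RT; luminescence.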
# 12-LOX inh = inhibitors of human 12S-lipoxygenase ALOX12 | 580,000 compounds, 1.1% hits | P18054 | purified 12hLO, xylenol orange hydroperoxide absorbance | Potency, µM (series often up to 108 µM), for the others: at the highest dose activity change, negative = inhibition, actives largely listed as inhibitors; also: potency is read from the fitted curve at half-maximal effect; % is scaled to controls: 0 for no effect and ±100 for the full control effect
# Target sequence (P18054 whole entry, looked up): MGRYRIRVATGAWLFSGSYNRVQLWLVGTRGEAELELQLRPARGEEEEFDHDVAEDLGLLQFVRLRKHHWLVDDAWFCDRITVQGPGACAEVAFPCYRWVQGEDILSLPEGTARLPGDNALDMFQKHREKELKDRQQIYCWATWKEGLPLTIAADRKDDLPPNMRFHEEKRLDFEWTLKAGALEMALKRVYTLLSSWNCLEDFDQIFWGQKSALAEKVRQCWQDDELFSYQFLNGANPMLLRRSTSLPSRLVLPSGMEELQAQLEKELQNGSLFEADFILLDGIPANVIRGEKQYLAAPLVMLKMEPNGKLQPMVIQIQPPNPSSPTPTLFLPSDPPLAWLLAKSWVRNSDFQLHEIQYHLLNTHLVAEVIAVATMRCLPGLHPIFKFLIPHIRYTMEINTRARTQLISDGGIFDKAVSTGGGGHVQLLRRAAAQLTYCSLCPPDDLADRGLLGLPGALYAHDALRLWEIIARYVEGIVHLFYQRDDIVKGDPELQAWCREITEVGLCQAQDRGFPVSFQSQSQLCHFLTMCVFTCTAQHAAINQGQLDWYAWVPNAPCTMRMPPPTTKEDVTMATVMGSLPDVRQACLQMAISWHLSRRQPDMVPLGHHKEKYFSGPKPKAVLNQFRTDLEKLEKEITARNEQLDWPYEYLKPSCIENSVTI
#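 Purified human 12hLO (150 nM final) in 25 mM Hepes, 0.01% Triton X-100, pH 7.0 was preincubated 15 min at room temperature with compound. Then 40 uM arachidonic acid was added, 30 min. Hydroperoxide was read by Fe-XO absorbance ratio 573/405 nm.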
# MmCpn inh = inhibitors of Methanococcus maripaludis chaperonin TRiC (MmCpn); purified Mm-Cpn ATPase, ADP Transcreener TR-FRET; Potency, µM (series often up to 76.9 µM), inactives show top-dose activity, negative = inhibition, actives largely listed as inhibitors; 330,000 compounds, 0.031% hits; AID 504842; also: potency is read from the fitted curve at half-maximal effect; % is scaled to controls: 0 for no effect and ±100 for the full control effect; nearly all actives have a fitted effect of over 80% in size
#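 Compound-treated chaperonin, 25 nM final, turns over 10 uM ATP at 37°C for 30 min following a 10 min preincubation; ADP generated competes with ADP-d2 for Eu-cryptate antibody, lowering FRET.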
# CCT chaperon mod = modulators of cytosolic chaperonin (CCT/TRiC) activity; AID 651819; activity change, % (test concentration not listed), hits read low; 360,000 compounds, 0.3% hits; purified chaperonin ATPase assay, HTRF ADP detection, 30 min; in the data active = activity change below about -30%; also: % is scaled to controls: 0 for no effect and ±100 for the full control effect
#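 ATPase activity: ADP formed was measured by HTRF Transcreener (665/615 nm ratio) after 30 min at 37 deg C with 10 uM ATP. Compounds screened at one 76 uM concentration against 40 or 20 nM TRiC in Tris pH 7.4/KCl/MgCl2/DTT buffer.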
# PINK1 expr mod = changes PINK1 expression; AID 624263; PINK1 immunofluorescence, high-content cytometry, 24 h; Potency, µM (doses to about 76.6 µM), inactives show at the highest dose activation (PINK1 increase), most hits filed as activators; 410,000 compounds, 0.2% hits; active = well fitted activation curve with a large enough effect; inconclusive = small, poorly fitted or top-dose-only effect; cell line not stated here; also: potency is read from the fitted curve at half-maximal effect; % of control where 0% means no effect; nearly all actives have a fitted effect of over 65% in size
#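 Fluorescence from anti-PINK1 antibody, together with nuclear and cell stains, was scanned on a laser-scanning cytometer. Before staining, stable-line cells were incubated 24 hours with compounds at 5 concentrations; primary antibody 12 h at 10 degrees C.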
# S-ASM inh = human S-ASM enzyme inhibition; P17405; placental ASM, HMU-PC fluorogenic substrate, 60 min; Potency, µM (doses to about 57.5 µM), for the others: at the highest dose activity change, negative = inhibition, actives largely listed as inhibitors; 340,000 compounds, 0.006% hits; AID 504937; also: potency is read from the fitted curve at half-maximal effect
#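 Human placenta-derived ASM enzyme was preincubated with compound for 10 minutes at room temperature, then given fluorogenic substrate HMU-PC0 (9 uM final) for 60 minutes at 37 °C; a pH 10 stop preceded fluorescence reading at Ex 386/Em 447 nm.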
# * hit, by the source's call; ? = inconclusive; nt = no result shown; ! = not confirmed by another sample; [ ] = remark or other dose. Unless noted, calls follow the shape of the dose curve; as a rule, active = well fitted curve in the direction sought with a large enough effect; inconclusive = small, poorly fitted or top-dose-only effect, or another doubt; inactive = no such curve, though single readings can be large; an effect the other way counts as inactive or inconclusive.
SMILES,p53 reactivation,12-LOX inh,MmCpn inh,CCT chaperon mod,PINK1 expr mod,S-ASM inh
CCCCCCC(Cl)(Cn1ccnc1)c1ccccc1 (stereo not drawn),nt,?,nt,-35*,1%,1%
CN1c2ncccc2CN(Cc2ccccn2)CC[C@H]1CO,nt,228%[176 µM],nt,nt,nt,nt
COc1cc2c(cc1OCC1CC1)NC(=O)C21CCN(Cc2cccc(O)c2)CC1,nt,-10%[176 µM],nt,nt,nt,nt
Cc1cc(Br)ccc1N1C(=O)CC(=O)NC1=O,-1%,45µM*,-1%,0,-4%,-2%
CN(C)c1ccc([N+](=O)[O-])c2cnccc12,nt,-5%,nt,nt,nt,nt
c1ccc(CCNCc2ccccc2)cc1,-6%,-2%,-1%,2,-4%,2%
Clc1cccc(CNCCc2ccc3c(c2)OCO3)c1,-4%,?,1%,-1,5%,-1%
COc1cccc(-n2c(/C=C/c3ccccn3)nc3ccccc3c2=O)c1,nt,-23%,-3%,-22,2%,-4%
O=C1NC(=O)C(=Cc2ccc(Cl)cc2)C(=O)N1,nt,40µM*,nt,nt,nt,nt
O=C(c1ccccc1)N1C[C@@H]2C[C@H](C1)c1ccc(-c3cncnc3)c(=O)n1C2,nt,49%[176 µM],nt,nt,nt,nt
CC(C)c1ccc(N2C(=O)NC(=O)/C(=C\C=C\c3ccco3)C2=O)cc1,0%,10µM*,0%,0,4%,-12%
CCCNC(=O)OC[C@H]1C[C@@H]2CCN1C[C@@H]2c1cc(C(CC)CC)nc(-c2ccncc2)n1,nt,8%,nt,nt,nt,nt
O=C1NC(=O)[C@]2(Cc3ccccc3N3CCN(c4ccccc4)CC32)C(=O)N1Cc1ccccc1 (stereo partly drawn),13%,16µM*,-3%,0,0%,-11%
O=C1NC(=O)N(Cc2ccco2)C(=O)/C1=C/c1ccc(-c2cccc([N+](=O)[O-])c2)o1,3%,nt,0%,-4,-2%,-4%
CCC(CC)c1cc([C@H]2CN3CC[C@H]2C[C@@H]3CNC(=O)CCCC(=O)O)nc(-c2ccncc2)n1,nt,59%,nt,nt,nt,nt
COCCOC(=O)c1c(C)n(C)c2ccc(OC(=O)N(C)C)cc12,1%,15%,3%,1,5.6µM*,2%
O=C1NC(=S)NC(=O)C1Cc1ccccc1,nt,28µM*,nt,-6,-4%,6%
CC(C)NC(=O)N1C2CCC1CN(Cc1cccnc1)C2,nt,6%[12.5 µM],nt,nt,nt,nt
CCOC(=O)CC1c2ccccc2-n2nncc2CN1C (stereo not drawn),nt,0%,nt,-86*,1%,4%
O=C(c1cc(F)ccc1F)C1CCCN(CCCc2ccccc2)C1 (stereo not drawn),6%,-8%,-4%,-30*,5%,-3%
COc1cc2c(cc1-c1cnn(C)c1)NC(=O)C21CCN(C(C)=O)CC1,nt,27%[176 µM],nt,nt,nt,nt
O=C1NC(=O)N(c2ccc(Cl)cc2)C(=O)/C1=C/c1coc2ccc(O)cc2c1=O,12%,?,0%,0,8%,-2%
COC(=O)C1=Nc2ccccc2/C1=C\c1c(O)n(-c2ccc(Br)cc2)c(=O)[nH]c1=O,-9%,35µM*,3%,1,0%,2%
COC(=O)c1c(C)n(Cc2ccccc2)c2ccc(O)cc12,-3%,16µM*!,0%,-3,9%,-1%
CNC(=O)C1CCN(C(=O)c2cn(Cc3ccccc3)c3ccccc23)CC1,nt,12%,nt,nt,nt,nt
SMILES,p53 reactivation,12-LOX inh,MmCpn inh,CCT chaperon mod,PINK1 expr mod,S-ASM inh
CCOc1cccc(CNCCc2c(C)[nH]c3ccc(OC(F)(F)F)cc23)c1O,-15%,40µM*,3%,0,-2%,-25%
COc1cc(CN2CCN(C(=O)COc3ccc4ccccc4c3)CC2)cc(OC)c1O,nt,1.6µM*,nt,nt,nt,nt
O=C(c1cc(F)ccc1F)C1CCCN(Cc2cccc(Cl)c2)C1 (stereo not drawn),1%,-16%,-2%,0,?,-1%
O=C(Cc1ccccc1)N1Cc2ccccc2CC2(CCCCN2Cc2ccccn2)C1 (stereo not drawn),nt,6%[6.33 µM],nt,nt,nt,nt
COc1ccc2[nH]c(C)c(CCNCc3ccc(F)cc3F)c2c1,nt,1µM*,nt,nt,nt,nt
Cc1cc(C)n(-c2ccc(NN=C(C#N)C#N)cc2)n1,14%,?,-1%,0,?,-13%
CC(O)C1C=CC=CC(=O)OC2CC3OC4C5OC5(C)CCC4(COC(=O)C4OC4(C)C(O)CO1)C2(C)C31CO1 (stereo not drawn),nt,32µM*,nt,-1,-7%,2%
COc1ccc(NC(=O)N2[C@H]3CC[C@@H]2c2cnc(-c4ccc(F)cc4)nc2C3)c(OC)c1,nt,7%,nt,nt,nt,nt
COc1ccc(N2C(=O)/C(=C/c3cccs3)C(=O)NC2=S)cc1,-15%,28µM*,-1%,1,-1%,-3%
O=C(O)c1cccc2c1NC(C(=O)O)C1CC(Sc3ccccc3[N+](=O)[O-])C(Cl)C21 (stereo not drawn),0%,3.2µM*,-4%,-3,2%,31%
Clc1ccccc1CN1CCN(c2ccccc2)CC1,5%,0.89µM*,?,-2,4%[38.3 µM],6%
Cc1ccc(/C=C2\C(=O)NC(=S)N(c3ccccc3F)C2=O)s1,-51%,40µM*,-1%,0,-3%,3%
Fc1ccccc1CNCCc1ccc2c(c1)OCO2,-9%,?,-3%,-5,2%,2%
N#Cc1cccc(NC(=O)Nc2ccc3n(c2=O)C[C@H]2C[C@@H]3CN(C3CCOCC3)C2)c1,nt,16µM*,nt,nt,nt,nt
COC(=O)c1nc(-c2ccc3c(n2)C(=O)C(N)=C(OC)C3=O)c(N)c(-c2ccc(OC)c(OC)c2O)c1C,11%,16µM*,-3%,-2,3%,-14%
COc1ccc(C(=O)CSc2nnc(CNC(=O)c3ccc(S(=O)(=O)N(C)C)cc3)o2)cc1,?,14%,-6%,1,3%,-1%
O=C1NC(=O)N(c2ccccc2)C(=O)/C1=C/c1coc2ccc(O)cc2c1=O,21%,45µM*,0%,1,19%,-1%
CC1CCN(C[C@H]2CN3CC[C@H]2C[C@@H]3CNC(=O)c2ccc3c(c2)OCO3)CC1,nt,75%[176 µM],nt,nt,nt,nt
Oc1cc2c(cc1O)[C@H]1c3ccccc3CN[C@H]1CC2,nt,11µM*!,nt,nt,nt,nt
N#Cc1cc2c(nc1SCC(=O)Nc1cc(Cl)ccc1Cl)C1CCN2CC1,45µM*,-11%,-19%,0,12%[38.3 µM],134%
COC[C@H]1C[C@@H](NCc2cn(C)c3ccccc23)[C@H](O)[C@@H]1O,nt,-8%[176 µM],nt,nt,nt,nt
COc1cccc([C@H]2CN(C(=O)Cc3cnc[nH]3)[C@@H]3C4CCN(CC4)[C@H]23)c1,nt,1%,nt,nt,nt,nt
c1ccc2c(c1)Nc1ccccc1S2,-3%,0.11µM*,-11%,0,4%,-1%
Cc1cc(C(=O)N2[C@H]3CC[C@@H]2c2cnc(-c4ccc(F)cc4)nc2C3)n[nH]1,nt,33%,nt,nt,nt,nt
